Consider 7 compounds from PubChem BioAssay (EPA / NIEHS).

Broadly, the AC50 is the midpoint of the concentration-response curve, whichever way the signal moves.

For assay [1], the target named is human Vascular Endothelial Growth Factor Receptor 3 (VEGFR3), FLT4 (gene 2324) (UniProt P35916). Description: NVS_ENZ_hVEGFR3: NovaScreen (NVS) Enzymatic Assay for human Vascular Endothelial Growth Factor Receptor 3 (VEGFR3) (AID 2283229). The method in brief: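 Cell-free recombinant VEGFR3 kinase reaction with fluorescent substrate, read 1 h after dosing by electrophoretic mobility shift separation of substrate and product. Single-concentration duplicate screen at 25 uM, then concentration-response up to 50 uM; loss of activity versus DMSO.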

The target in assay [2] is rat Constitutive Nitric Oxide Synthase (CNOS), Nos1 (gene 24598) (UniProt P29476). Description: NVS_ENZ_rCNOS: NovaScreen (NVS) Enzymatic Assay for rat Constitutive Nitric Oxide Synthase (CNOS) (AID 2283236). The method, boiled down:
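Enzyme activity in rat brain membrane preparation, read 1 h after dosing by filter-based radiometric scintillation counting. Primary screen in duplicate at 25 uM; actives (e.g., ≥30% inhibition) then run in concentration-response up to 50 uM.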

In assay [3] the target is Adenosine receptor A1 (Bos taurus) (UniProt P28190). Description: NVS_GPCR_bAdoR_NonSelective: NovaScreen (NVS) G Protein-Coupled Receptor Assay for bovine Adenosine Receptor (AdoR), Non-selective Binding (AID 2283244). The method in brief: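 Bovine striatal membranes, radioligand displacement binding, 1 h after dosing, filter-based scintillation counting. Screened in duplicate at 25 uM, then concentration-response up to 50 uM; loss of specific binding relative to DMSO.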

The subject of assay [4] is guinea pig Leukotriene B4 Receptor (LTB4), gene 100379538. Kind of assay: NVS_GPCR_gLTB4: NovaScreen (NVS) G Protein-Coupled Receptor Assay for guinea pig Leukotriene B4 Receptor (LTB4) (AID 2283247). The method in brief: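 Radioligand displacement on guinea pig spleen membranes, filter-based scintillation counting 2 h after dosing. Primary duplicate single point at 25 uM; hits over threshold (e.g. 30% inhibition) run in concentration-response up to 50 uM, DMSO baseline.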

Assay [5] concerns the target human Adrenergic, Alpha 2A Receptor (Adra2A), ADRA2A (gene 150) (UniProt P08913). Description: NVS_GPCR_hAdra2A: NovaScreen (NVS) G Protein-Coupled Receptor Assay for human Adrenergic, Alpha 2A Receptor (Adra2A) (AID 2283257). The method in brief: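 Radioligand filter-binding was run on HT29-derived membranes, cell-free, read by scintillation counting 1 h after dosing. Primary screening was in duplicate at 25 uM, with concentration series in follow-up. Loss of signal versus DMSO indicates displacement.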

Assay [6] in a line: NVS_GPCR_bNPY_NonSelective: NovaScreen (NVS) G Protein-Coupled Receptor Assay for bovine Neuropeptide Y (NPY) Receptor, Non-selective Binding (AID 2283245). The protocol: NVS_GPCR_bNPY_NonSelective is a biochemical, single-readout assay that uses extracted gene-proteins from Bovine hippocampal membranes in a tissue-based cell-free assay. Measurements were taken 1 hour after chemical dosing in a 96-well plate.NVS_GPCR_bNPY_NonSelective is one of one assay component(s) measured or calculated from the NVS_GPCR_bNPY_NonSelective assay. It is designed to make measurements of radioligand binding, a form of binding reporter, as detected with scintillation counting signals by Filter-based radiodetection technology.Data from the assay component NVS_GPCR_bNPY_NonSelective was analyzed into 1 assay endpoint. This assay endpoint, NVS_GPCR_bNPY_NonSelective, was analyzed in the positive analysis fitting direction relative to DMSO as the negative control and baseline of activity. Using a type of binding reporter, loss-of-signal activity can be used to understand changes in the binding as they relate to the gene NPY. Furthermore, this assay endpoint can be referred to as a primary readout, because the performed assay has only produced 1 assay endpoint. To generalize the intended target to other relatable targets, this assay endpoint is annotated to the gpcr intended target family, where the subfamily is rhodopsin-like receptor. […]

The target in assay [7] is human Serotonin, 5-Hydroxytryptamine Receptor 6 (5HT6), HTR6 (gene 3362) (UniProt P50406). Description: NVS_GPCR_h5HT6: NovaScreen (NVS) G Protein-Coupled Receptor Assay for human Serotonin, 5-Hydroxytryptamine Receptor 6 (5HT6) (AID 2283253). The method in brief:
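Radioligand binding to 5HT6 in HEK293-derived membranes, cell-free, 1 h after dosing; bound ligand measured by filter-based scintillation counting. Primary screen in duplicate at 25 uM; actives retested in concentration series.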

Assay [8] deals with human Adenosine A2a Receptor (AdoRA2a), ADORA2A (gene 135) (UniProt P29274). Description: NVS_GPCR_hAdoRA2a: NovaScreen (NVS) G Protein-Coupled Receptor Assay for human Adenosine A2a Receptor (AdoRA2a) (AID 2283256). The method, boiled down: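 Radioligand displacement on HEK293-derived membrane protein, cell-free; filter-based scintillation counting 1.5 hours after dosing, loss of signal vs DMSO. Single-point duplicate screen at 25 uM, actives retested in concentration series.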

Molecules are shown by their SMILES. Results filed as inconclusive are left out. Calls of active or inactive are those of the source. Rule for the calls: active = hit-call score of the fitted dose curve at least 0.9, where 1 is the maximum; inconclusive = response in the unintended direction; inactive = score below 0.9.

human Vascular Endothelial Growth Factor Receptor 3 (VEGFR3), FLT4 (gene 2324), sequence (P35916 whole entry, looked up): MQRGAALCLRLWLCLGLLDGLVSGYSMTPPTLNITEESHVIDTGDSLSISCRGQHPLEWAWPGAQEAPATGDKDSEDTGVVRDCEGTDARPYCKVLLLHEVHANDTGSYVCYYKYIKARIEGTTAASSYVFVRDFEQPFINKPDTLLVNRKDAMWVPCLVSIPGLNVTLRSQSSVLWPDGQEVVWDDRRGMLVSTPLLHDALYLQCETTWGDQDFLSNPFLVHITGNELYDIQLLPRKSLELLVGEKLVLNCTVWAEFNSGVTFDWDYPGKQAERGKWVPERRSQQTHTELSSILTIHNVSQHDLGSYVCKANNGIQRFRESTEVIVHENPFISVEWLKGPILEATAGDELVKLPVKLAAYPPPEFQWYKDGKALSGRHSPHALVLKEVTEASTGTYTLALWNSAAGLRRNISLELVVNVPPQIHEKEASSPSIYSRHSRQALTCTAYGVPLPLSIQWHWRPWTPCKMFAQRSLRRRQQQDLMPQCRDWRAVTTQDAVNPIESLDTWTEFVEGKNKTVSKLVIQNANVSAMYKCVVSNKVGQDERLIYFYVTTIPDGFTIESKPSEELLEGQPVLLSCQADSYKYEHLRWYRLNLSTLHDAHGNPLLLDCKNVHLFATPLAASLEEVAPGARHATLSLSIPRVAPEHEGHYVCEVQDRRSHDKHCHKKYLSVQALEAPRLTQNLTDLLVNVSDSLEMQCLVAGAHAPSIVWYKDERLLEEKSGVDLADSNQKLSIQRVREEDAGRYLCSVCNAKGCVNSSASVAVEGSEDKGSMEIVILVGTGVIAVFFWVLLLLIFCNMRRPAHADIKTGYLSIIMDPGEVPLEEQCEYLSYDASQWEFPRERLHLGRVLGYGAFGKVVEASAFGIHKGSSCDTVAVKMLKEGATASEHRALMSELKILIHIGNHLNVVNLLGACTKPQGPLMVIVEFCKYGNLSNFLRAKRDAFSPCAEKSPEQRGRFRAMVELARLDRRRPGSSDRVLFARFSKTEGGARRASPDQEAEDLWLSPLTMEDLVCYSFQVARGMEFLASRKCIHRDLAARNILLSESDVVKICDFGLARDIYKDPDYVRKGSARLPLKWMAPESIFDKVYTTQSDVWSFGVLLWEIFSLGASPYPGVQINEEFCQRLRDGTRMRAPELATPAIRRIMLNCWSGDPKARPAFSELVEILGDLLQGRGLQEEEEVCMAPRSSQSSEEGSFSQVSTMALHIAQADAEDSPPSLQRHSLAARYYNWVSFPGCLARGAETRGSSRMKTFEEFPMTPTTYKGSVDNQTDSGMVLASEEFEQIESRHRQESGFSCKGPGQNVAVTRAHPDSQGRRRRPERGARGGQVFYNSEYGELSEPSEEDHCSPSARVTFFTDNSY
rat Constitutive Nitric Oxide Synthase (CNOS), Nos1 (gene 24598), sequence (P29476 whole entry, looked up): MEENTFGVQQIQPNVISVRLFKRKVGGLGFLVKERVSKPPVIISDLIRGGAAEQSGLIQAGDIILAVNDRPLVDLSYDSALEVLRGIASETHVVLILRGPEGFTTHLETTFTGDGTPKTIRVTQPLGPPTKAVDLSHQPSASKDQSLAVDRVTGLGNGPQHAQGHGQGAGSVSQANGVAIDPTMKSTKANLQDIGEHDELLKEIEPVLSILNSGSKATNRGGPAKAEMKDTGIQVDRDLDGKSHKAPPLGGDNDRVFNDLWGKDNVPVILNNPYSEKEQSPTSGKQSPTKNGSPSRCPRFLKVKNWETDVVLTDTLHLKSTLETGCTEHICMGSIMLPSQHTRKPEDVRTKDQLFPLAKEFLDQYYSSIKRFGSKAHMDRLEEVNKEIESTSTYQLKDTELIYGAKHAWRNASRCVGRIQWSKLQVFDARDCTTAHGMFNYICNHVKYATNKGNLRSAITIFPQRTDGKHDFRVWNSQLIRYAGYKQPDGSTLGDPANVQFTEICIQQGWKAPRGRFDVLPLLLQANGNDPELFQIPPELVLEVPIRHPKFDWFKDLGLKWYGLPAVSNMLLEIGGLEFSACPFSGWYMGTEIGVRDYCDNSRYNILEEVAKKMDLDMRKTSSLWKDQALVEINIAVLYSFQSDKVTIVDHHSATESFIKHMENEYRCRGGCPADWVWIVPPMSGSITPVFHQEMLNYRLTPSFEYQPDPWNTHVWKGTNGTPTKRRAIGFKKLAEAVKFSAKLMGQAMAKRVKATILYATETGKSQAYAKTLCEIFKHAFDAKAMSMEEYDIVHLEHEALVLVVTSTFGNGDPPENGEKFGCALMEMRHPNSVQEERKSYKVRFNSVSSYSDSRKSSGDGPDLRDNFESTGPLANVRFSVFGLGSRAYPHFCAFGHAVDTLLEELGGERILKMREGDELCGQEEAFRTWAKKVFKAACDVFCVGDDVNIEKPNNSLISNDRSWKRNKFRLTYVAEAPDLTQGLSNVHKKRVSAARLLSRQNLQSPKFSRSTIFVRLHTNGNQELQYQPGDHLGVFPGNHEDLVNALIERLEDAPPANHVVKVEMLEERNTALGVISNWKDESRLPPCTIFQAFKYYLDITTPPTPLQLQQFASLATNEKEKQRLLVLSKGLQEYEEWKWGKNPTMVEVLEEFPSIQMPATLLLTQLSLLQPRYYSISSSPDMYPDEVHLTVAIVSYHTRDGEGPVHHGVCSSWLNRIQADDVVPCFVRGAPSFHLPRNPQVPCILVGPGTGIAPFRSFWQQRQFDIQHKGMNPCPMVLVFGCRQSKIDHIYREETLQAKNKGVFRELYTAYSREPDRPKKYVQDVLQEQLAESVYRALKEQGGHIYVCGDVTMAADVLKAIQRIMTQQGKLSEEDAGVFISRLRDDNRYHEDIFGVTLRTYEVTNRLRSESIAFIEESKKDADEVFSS
human Serotonin, 5-Hydroxytryptamine Receptor 6 (5HT6), HTR6 (gene 3362), sequence (P50406 whole entry, looked up): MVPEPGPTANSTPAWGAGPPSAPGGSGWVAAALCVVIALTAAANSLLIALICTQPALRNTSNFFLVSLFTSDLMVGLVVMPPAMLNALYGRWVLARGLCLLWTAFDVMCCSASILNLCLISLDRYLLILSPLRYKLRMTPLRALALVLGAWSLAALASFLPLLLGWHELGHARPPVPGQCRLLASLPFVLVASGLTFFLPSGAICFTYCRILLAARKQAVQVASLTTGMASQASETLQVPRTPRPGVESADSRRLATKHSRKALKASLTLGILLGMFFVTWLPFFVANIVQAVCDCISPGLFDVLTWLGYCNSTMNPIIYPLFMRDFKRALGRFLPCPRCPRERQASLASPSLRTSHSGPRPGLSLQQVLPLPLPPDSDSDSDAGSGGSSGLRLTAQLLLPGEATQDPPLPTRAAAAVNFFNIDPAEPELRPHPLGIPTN
Adenosine receptor A1 (Bos taurus), sequence (P28190 whole entry, looked up): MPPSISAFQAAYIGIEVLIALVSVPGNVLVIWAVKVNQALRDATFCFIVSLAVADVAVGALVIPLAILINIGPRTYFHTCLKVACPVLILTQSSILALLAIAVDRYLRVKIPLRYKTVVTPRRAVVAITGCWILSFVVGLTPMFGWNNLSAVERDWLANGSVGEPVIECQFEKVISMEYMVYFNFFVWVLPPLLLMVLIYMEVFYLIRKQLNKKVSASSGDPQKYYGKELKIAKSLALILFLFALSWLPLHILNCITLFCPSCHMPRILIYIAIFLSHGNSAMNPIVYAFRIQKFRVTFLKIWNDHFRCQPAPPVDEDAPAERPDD
human Adenosine A2a Receptor (AdoRA2a), ADORA2A (gene 135), sequence (P29274 whole entry, looked up): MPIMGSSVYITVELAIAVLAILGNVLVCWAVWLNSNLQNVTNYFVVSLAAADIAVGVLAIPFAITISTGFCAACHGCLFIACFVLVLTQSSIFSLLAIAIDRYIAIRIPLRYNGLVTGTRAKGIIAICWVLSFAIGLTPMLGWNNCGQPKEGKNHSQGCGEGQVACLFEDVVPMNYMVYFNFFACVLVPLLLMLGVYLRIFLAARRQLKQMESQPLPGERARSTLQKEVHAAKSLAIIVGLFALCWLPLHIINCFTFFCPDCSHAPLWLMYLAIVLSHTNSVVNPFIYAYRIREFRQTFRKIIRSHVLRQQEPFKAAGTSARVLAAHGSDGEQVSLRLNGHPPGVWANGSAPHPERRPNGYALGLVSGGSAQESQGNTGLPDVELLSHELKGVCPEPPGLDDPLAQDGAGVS
human Adrenergic, Alpha 2A Receptor (Adra2A), ADRA2A (gene 150), sequence (P08913 whole entry, looked up): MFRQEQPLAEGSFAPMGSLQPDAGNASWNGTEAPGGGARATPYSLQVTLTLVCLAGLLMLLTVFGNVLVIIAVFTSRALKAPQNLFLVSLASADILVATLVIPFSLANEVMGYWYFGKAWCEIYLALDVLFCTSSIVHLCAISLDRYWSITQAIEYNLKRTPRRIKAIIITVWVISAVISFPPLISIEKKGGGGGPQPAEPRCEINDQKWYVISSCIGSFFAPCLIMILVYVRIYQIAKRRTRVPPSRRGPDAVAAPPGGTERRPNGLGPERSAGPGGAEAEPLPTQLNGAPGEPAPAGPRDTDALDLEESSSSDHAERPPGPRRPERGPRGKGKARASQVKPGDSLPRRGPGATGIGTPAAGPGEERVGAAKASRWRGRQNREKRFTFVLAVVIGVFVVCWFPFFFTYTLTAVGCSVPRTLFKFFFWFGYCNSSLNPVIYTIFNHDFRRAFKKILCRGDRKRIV

Turning to `CCCCCCCCCCCCOS(=O)(=O)O`, the figures for the AC50 in assay [1] and in assay [4] were 29.3 µM (active) and 25 µM (active), respectively. Further, the compound was called inactive in assay [2] and in assay [3].

In the case of `Cc1[nH]nc2c1N=C(c1ccccc1Cl)c1cc([N+](=O)[O-])ccc1N2`, the AC50 in assay [1] was 0.00229 µM (active).

For `N=C(N)c1ccc(OCCCCCOc2ccc(C(=N)N)cc2)cc1`, the AC50 in assay [2] was 6.42 µM (active); in assay [4], 2.4 µM (active); in assay [5], 23.2 µM (active).

Consider `O=C(c1ccccc1)c1ccccc1`, for which the compound was classed as inactive in assay [3].

Turning to `CCCCc1oc2ccccc2c1C(=O)c1cc(I)c(OCCN(CC)CC)c(I)c1`, in assay [6], the call was inactive. In addition, in assay [7], the AC50 is 7.27 µM (active).

For the compound `CN(Cc1cnc2nc(N)nc(N)c2n1)c1ccc(C(=O)N[C@@H](CCC(=O)O)C(=O)O)cc1`, the call in assay [7] was inactive. Further, the AC50 in assay [8] was 9.68 µM (active).

In the case of `CN(C)c1ccc(C(=C2C=CC(=[N+](C)C)C=C2)c2ccccc2)cc1`, in assay [8], the compound was classed as inactive.
